Measurements from publication PMC7862700, “An all-to-all approach to the identification of sequence-specific readers for epigenetic DNA modifications on cytosine”.

Assays:
Assay in all cases: DAPPL (digital affinity profiling via proximity ligation, sequencing); 10 mM Tris-HCl pH 7.5, 50 mM NaCl, 1 mM DTT, 4% glycerol, room temperature, 30 min; GST-TFs on glutathione beads, 16-mer random dsDNA library, 0.1% formaldehyde crosslink after washing; high values mean tight binding
[1] = molecular target: T1, FEV (Homo sapiens, UniProt Q99581 1-238); settings: protein: recombinant; tags: N-terminal GST; dsDNA, one strand shown
T1 sequence: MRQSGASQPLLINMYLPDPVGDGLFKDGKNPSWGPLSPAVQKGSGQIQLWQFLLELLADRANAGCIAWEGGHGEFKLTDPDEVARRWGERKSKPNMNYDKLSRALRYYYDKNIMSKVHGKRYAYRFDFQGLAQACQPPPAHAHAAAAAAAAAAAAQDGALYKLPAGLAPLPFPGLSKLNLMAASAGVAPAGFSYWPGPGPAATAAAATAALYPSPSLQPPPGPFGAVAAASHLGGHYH
Outline: (§1)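 Human transcription factors were made in yeast as GST fusions, captured on glutathione beads and barcoded with DNA. With a tag-only sample included, the pool was incubated with 200 nmole of a random double-stranded 16-mer DNA library in Tris/NaCl/DTT/glycerol buffer at room temperature for 30 min, then crosslinked with 0.1% formaldehyde after washing, ligated by proximity, amplified and sequenced. For binding signal, each hexamer's read frequency for a factor is divided by its frequency for the tag-only sample.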

[2] = molecular target: ETV5 (Homo sapiens, UniProt P41161 1-510); settings: protein: recombinant; tags: N-terminal GST; dsDNA, one strand shown
Outline: as §1

[3] = molecular target: HSF1 (Homo sapiens, UniProt Q00613 1-529); settings: protein: recombinant; tags: N-terminal GST; chain copies: 3; dsDNA, one strand shown
Outline: as §1

[4] = molecular target: T2, SPIC (Homo sapiens, UniProt Q8N5J4 1-248); settings: protein: recombinant; tags: N-terminal GST; dsDNA, one strand shown
T2 sequence: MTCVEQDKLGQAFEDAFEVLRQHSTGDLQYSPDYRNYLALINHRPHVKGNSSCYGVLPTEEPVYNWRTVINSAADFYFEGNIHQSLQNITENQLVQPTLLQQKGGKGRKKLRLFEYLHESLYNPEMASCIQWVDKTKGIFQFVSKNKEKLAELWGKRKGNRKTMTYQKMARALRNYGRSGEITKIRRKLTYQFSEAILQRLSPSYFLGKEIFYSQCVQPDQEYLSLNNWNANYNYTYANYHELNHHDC
Outline: as §1

[5] = molecular target: ELF4 (Homo sapiens, UniProt Q99607 1-663); settings: protein: recombinant; tags: N-terminal GST; dsDNA, one strand shown
Outline: as §1

[6] = molecular target: T3, ELK4 (Homo sapiens, UniProt P28324-2 1-405); settings: protein: recombinant; tags: N-terminal GST; dsDNA, one strand shown
T3 sequence: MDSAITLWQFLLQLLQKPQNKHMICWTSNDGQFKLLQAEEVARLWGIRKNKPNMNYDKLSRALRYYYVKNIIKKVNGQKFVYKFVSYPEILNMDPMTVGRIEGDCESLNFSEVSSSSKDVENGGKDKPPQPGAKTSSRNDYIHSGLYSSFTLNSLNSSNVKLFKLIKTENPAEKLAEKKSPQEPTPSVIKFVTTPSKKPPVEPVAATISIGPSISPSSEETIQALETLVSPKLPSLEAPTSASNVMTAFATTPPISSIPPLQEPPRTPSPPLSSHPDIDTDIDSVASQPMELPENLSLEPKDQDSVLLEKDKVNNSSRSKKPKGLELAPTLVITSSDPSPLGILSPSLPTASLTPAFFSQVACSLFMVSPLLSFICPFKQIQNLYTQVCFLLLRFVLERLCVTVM
Outline: as §1

[7] = molecular target: T4, ETV2 (Homo sapiens, UniProt O00321 1-342); settings: protein: recombinant; tags: N-terminal GST; dsDNA, one strand shown
T4 sequence: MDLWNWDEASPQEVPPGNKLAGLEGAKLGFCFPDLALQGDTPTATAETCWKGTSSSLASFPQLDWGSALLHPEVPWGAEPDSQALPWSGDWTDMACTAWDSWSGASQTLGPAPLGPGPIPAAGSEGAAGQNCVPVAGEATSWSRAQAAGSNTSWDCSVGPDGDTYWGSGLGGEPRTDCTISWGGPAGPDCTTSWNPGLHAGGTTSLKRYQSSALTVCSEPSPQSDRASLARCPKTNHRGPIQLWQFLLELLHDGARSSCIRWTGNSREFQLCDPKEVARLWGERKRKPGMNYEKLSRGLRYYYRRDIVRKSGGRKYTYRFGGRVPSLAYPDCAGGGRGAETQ
Outline: as §1

[8] = molecular target: T5, ELF3 (Homo sapiens, UniProt P78545 1-371); settings: protein: recombinant; tags: N-terminal GST; dsDNA, one strand shown
T5 sequence: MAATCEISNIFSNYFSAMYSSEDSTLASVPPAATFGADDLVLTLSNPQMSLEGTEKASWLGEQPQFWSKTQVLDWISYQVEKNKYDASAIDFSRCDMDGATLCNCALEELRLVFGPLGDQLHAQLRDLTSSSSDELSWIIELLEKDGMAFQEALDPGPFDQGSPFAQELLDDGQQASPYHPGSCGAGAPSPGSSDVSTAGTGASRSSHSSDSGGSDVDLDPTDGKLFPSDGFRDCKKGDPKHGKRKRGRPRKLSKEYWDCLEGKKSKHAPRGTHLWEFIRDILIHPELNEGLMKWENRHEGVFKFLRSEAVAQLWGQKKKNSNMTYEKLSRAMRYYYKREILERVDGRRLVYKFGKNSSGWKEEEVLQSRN
Outline: as §1

[9] = molecular target: CRX (Homo sapiens, UniProt O43186 1-299); settings: protein: recombinant; tags: N-terminal GST; dsDNA, one strand shown
Outline: as §1

[10] = molecular target: ETV1 (Homo sapiens, UniProt P50549 1-477); settings: protein: recombinant; tags: N-terminal GST; dsDNA, one strand shown
Outline: as §1

[11] = molecular target: T6, ERF (Homo sapiens, UniProt P50548 1-548); settings: protein: recombinant; tags: N-terminal GST; dsDNA, one strand shown
T6 sequence: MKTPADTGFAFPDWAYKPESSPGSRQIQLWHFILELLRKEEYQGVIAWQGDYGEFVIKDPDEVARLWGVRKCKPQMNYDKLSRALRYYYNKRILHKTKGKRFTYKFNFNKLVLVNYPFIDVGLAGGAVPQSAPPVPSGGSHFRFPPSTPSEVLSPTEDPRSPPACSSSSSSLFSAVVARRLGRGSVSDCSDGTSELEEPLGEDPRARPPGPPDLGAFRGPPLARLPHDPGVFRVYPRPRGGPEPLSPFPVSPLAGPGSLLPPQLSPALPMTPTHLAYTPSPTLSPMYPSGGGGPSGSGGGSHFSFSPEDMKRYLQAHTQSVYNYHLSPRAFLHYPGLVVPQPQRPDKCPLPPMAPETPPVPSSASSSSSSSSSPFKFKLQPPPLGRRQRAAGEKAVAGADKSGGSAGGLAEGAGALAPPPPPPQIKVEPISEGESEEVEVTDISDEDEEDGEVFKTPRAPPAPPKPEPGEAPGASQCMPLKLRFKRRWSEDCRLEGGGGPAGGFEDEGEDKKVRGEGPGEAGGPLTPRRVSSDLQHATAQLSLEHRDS
Outline: as §1

[12] = molecular target: T7, ETV3L (Homo sapiens, UniProt Q6ZN32 1-361); settings: protein: recombinant; tags: N-terminal GST; dsDNA, one strand shown
T7 sequence: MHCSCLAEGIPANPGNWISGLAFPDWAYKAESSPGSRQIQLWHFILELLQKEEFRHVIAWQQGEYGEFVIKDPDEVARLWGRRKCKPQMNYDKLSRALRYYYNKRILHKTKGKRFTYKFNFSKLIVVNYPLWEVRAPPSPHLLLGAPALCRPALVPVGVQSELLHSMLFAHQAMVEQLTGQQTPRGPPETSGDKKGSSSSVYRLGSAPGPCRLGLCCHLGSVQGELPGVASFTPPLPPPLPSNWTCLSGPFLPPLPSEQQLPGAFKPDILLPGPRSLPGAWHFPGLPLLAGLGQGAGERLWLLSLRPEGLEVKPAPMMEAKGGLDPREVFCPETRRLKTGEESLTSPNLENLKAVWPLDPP
Outline: as §1

[13] = molecular target: T8, ETS2 (Homo sapiens, UniProt P15036 1-469); settings: protein: recombinant; tags: N-terminal GST; dsDNA, one strand shown
T8 sequence: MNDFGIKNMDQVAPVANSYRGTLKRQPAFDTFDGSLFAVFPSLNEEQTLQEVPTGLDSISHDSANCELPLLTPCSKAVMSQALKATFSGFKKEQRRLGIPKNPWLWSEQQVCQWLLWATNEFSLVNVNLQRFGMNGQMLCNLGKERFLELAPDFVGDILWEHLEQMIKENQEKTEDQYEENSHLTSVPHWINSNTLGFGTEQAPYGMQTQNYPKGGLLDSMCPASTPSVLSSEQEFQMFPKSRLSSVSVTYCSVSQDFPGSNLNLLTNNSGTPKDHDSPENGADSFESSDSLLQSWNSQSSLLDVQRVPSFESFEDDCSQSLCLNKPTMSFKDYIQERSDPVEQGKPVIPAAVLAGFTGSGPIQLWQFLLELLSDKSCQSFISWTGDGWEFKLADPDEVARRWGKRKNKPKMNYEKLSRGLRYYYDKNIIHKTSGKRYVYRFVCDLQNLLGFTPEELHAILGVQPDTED
Outline: as §1

[14] = molecular target: T9, SPDEF (Homo sapiens, UniProt O95238 1-335); settings: protein: recombinant; tags: N-terminal GST; dsDNA, one strand shown
T9 sequence: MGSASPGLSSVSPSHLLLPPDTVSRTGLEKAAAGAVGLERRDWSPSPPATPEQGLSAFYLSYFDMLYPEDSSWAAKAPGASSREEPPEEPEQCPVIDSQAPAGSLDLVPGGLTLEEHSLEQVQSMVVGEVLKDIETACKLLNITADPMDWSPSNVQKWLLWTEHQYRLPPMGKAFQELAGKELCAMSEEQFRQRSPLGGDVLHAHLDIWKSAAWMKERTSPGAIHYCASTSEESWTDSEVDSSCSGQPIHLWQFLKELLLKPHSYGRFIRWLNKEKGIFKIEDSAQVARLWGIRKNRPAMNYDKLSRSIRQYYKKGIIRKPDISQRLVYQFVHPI
Outline: as §1

[15] = molecular target: T10, ETV7 (Homo sapiens, UniProt Q9Y603 1-341); settings: protein: recombinant; tags: N-terminal GST; dsDNA, one strand shown
T10 sequence: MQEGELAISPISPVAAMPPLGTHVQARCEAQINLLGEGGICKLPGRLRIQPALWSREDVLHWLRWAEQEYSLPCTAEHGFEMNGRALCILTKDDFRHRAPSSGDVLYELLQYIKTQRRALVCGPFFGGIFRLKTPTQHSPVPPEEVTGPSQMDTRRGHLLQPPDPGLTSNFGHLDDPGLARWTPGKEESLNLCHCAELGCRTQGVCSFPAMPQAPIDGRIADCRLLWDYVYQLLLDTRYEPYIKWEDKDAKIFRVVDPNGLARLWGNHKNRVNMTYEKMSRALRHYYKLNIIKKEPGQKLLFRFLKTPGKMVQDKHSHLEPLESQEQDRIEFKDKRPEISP
Outline: as §1

[16] = molecular target: T11, ELF5 (Homo sapiens, UniProt Q9UKW6-2 1-255); settings: protein: recombinant; tags: N-terminal GST; dsDNA, one strand shown
T11 sequence: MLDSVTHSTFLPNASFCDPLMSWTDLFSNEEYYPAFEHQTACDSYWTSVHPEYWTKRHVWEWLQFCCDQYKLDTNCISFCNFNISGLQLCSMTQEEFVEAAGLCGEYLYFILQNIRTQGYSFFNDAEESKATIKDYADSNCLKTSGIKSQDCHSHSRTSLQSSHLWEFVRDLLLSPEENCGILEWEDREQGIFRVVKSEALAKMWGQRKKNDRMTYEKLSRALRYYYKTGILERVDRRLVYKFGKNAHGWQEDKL
Outline: as §1

[17] = molecular target: T12, ETV3 (Homo sapiens, UniProt P41162-2 1-143); settings: protein: recombinant; tags: N-terminal GST; dsDNA, one strand shown
T12 sequence: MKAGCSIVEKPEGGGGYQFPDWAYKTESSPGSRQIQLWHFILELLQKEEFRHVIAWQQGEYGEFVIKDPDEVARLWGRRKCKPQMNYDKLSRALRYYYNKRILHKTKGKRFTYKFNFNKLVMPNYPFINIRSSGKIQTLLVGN
Outline: as §1

[18] = molecular target: ETV6 (Homo sapiens, UniProt P41212 1-452); settings: protein: recombinant; tags: N-terminal GST; dsDNA, one strand shown
Outline: as §1

ETV1, sequence (P50549 whole entry): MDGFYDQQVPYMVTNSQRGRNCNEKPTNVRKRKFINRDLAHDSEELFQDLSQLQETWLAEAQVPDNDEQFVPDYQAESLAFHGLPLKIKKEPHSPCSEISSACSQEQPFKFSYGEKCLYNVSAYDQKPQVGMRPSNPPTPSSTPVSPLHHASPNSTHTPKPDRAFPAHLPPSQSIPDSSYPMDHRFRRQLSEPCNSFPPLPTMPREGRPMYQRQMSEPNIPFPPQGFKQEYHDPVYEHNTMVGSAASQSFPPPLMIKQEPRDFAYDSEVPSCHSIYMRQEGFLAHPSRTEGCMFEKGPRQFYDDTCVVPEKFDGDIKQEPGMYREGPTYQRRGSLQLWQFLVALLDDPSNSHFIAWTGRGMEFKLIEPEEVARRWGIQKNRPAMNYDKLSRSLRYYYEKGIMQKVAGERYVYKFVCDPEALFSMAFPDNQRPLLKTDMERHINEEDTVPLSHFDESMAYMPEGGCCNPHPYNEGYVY
CRX, sequence (O43186 whole entry): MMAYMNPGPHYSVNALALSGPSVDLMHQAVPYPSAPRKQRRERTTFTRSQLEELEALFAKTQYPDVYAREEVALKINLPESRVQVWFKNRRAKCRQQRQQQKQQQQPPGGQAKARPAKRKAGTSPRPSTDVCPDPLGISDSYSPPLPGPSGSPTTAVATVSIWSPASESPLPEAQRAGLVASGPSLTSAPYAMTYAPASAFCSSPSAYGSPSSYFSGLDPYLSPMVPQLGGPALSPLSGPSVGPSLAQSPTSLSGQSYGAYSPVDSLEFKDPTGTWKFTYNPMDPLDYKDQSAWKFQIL
ELF4, sequence (Q99607 whole entry): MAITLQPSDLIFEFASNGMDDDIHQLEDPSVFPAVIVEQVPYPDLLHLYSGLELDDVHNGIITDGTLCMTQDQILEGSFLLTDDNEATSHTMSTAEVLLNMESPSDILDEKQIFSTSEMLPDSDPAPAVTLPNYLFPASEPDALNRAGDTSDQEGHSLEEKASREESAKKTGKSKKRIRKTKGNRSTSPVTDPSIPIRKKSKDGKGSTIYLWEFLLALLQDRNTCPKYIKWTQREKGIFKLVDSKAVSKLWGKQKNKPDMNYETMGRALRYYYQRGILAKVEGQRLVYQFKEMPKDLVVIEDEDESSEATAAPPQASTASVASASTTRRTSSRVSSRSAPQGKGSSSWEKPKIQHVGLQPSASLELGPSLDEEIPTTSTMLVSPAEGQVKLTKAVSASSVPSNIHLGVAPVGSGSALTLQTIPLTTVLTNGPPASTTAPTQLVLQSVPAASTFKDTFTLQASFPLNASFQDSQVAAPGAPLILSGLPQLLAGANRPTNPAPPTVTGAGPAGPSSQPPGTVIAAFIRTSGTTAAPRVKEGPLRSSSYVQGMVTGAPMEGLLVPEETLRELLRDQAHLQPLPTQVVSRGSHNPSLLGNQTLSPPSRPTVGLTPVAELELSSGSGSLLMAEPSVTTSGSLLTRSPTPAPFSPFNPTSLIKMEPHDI
ETV5, sequence (P41161 whole entry): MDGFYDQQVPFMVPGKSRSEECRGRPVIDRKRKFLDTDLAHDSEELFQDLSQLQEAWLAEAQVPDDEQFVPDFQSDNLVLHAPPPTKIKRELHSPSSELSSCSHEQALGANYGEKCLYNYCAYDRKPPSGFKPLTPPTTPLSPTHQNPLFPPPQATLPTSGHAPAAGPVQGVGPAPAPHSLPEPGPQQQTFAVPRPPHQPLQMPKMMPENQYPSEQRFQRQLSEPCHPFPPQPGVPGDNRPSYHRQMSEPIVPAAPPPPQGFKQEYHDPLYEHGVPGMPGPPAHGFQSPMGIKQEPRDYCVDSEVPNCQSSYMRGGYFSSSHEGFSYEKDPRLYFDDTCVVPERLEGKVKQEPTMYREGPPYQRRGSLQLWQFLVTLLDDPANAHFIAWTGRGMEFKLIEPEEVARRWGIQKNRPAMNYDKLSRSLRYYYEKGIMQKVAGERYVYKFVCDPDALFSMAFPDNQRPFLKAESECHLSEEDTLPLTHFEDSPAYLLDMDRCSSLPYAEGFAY
HSF1, sequence (Q00613 whole entry): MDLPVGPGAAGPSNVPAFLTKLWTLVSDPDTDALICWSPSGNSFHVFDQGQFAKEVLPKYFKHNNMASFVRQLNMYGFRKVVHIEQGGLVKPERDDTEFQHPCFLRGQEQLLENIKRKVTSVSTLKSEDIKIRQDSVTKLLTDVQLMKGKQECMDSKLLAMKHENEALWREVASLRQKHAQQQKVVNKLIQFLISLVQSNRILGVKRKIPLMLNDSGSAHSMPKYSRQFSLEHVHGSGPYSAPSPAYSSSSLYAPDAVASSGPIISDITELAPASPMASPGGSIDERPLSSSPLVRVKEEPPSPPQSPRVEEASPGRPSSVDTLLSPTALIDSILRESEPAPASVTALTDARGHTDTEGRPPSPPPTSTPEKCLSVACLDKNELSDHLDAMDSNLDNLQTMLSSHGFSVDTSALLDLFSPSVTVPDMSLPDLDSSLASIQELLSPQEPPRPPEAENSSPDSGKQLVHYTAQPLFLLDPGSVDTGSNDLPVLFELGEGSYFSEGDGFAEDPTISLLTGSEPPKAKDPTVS
ETV6, sequence (P41212 whole entry): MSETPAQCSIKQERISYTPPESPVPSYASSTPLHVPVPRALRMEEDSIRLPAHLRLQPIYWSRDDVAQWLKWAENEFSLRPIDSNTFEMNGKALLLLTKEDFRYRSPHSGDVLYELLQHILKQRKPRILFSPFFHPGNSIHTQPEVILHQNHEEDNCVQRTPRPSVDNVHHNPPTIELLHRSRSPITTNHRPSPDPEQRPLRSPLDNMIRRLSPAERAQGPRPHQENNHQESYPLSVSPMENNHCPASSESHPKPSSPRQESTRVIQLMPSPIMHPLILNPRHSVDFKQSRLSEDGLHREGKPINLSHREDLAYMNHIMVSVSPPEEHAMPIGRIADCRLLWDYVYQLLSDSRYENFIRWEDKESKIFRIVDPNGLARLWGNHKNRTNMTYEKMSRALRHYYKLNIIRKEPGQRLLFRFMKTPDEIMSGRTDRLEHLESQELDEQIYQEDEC

Sequence: AAGGAT
- binding signal [1]: 1.1 fold enrichment (6-mer frequency, TF over GST control)
- binding signal [2]: 1.17 fold enrichment (6-mer frequency, TF over GST control)
- binding signal [3]: 1.5 fold enrichment (6-mer frequency, TF over GST control)
- binding signal [4]: 1.09 fold enrichment (6-mer frequency, TF over GST control)
- binding signal [5]: 1.13 fold enrichment (6-mer frequency, TF over GST control)
- binding signal [6]: 1.08 fold enrichment (6-mer frequency, TF over GST control)
- binding signal [7]: 1.24 fold enrichment (6-mer frequency, TF over GST control)
- binding signal [8]: 1.13 fold enrichment (6-mer frequency, TF over GST control)
- binding signal [9]: 1.97 fold enrichment (6-mer frequency, TF over GST control)
- binding signal [10]: 1.12 fold enrichment (6-mer frequency, TF over GST control)
- binding signal [11]: 1.12 fold enrichment (6-mer frequency, TF over GST control)
- binding signal [12]: 1.21 fold enrichment (6-mer frequency, TF over GST control)
- binding signal [13]: 1.14 fold enrichment (6-mer frequency, TF over GST control)
- binding signal [14]: 1.37 fold enrichment (6-mer frequency, TF over GST control)
- binding signal [15]: 1.05 fold enrichment (6-mer frequency, TF over GST control)
- binding signal [16]: 1.43 fold enrichment (6-mer frequency, TF over GST control)
- binding signal [17]: 1.24 fold enrichment (6-mer frequency, TF over GST control)
- binding signal [18]: 1.21 fold enrichment (6-mer frequency, TF over GST control)
